# Results published in PubChem BioAssay (NCI).
# The panel holds about 83,000 compounds, 20% with a hit somewhere; the sample as a whole holds those more often.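 Activity criterion: percent growth below 10, measured after cells in 96-well plates were exposed to a single compound concentration for 48 hours.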 Unmarked numbers belong to inactive results. Activity calls are given as the source filed them.
# Assays:
# Assay in all cases: NCI-60 one-dose screen, 48 h (100 = growth as untreated, 0 = no growth, -100 = all killed)
# Conditions in all cases: 10 µM
# SR leukemia = test system: SR leukemia
# OVCAR-8 ovarian = test system: OVCAR-8 ovarian
# OVCAR-5 ovarian = test system: OVCAR-5 ovarian
# OVCAR-4 ovarian = test system: OVCAR-4 ovarian
# IGROV1 ovarian = test system: IGROV1 ovarian
# OVCAR-3 ovarian = test system: OVCAR-3 ovarian
# HS 578T breast = test system: HS 578T breast
# NCI/ADR-RES ovarian = test system: NCI/ADR-RES ovarian
# T-47D breast = test system: T-47D breast
# BT-549 breast = test system: BT-549 breast
# MDA-MB-435 melanoma = test system: MDA-MB-435 melanoma
# SW-620 colon = test system: SW-620 colon
# MCF7 breast = test system: MCF7 breast
# HCT-116 colon = test system: HCT-116 colon
# HCC-2998 colon = test system: HCC-2998 colon
# KM12 colon = test system: KM12 colon
# SK-OV-3 ovarian = test system: SK-OV-3 ovarian
SMILES,growth (SR leukemia),growth (OVCAR-8 ovarian),growth (OVCAR-5 ovarian) [%],growth (OVCAR-4 ovarian),growth (IGROV1 ovarian),growth (OVCAR-3 ovarian),growth (HS 578T breast),growth (NCI/ADR-RES ovarian),growth (T-47D breast),growth (BT-549 breast),growth (MDA-MB-435 melanoma),growth (SW-620 colon),growth (MCF7 breast),growth (HCT-116 colon),growth (HCC-2998 colon),growth (KM12 colon) [%],growth (SK-OV-3 ovarian)
COc1ccc([C@H]2[C@H](C(=O)Nc3cccnc3)c3ccccc3C(=O)N2c2ccccc2)cc1,46.3%,96.1%,114,98.2%,81.4%,100%,71%,97%,74%,90.5%,99.1%,91.4%,95.7%,49.4%,100%,60.7,–
Cc1ccc(-n2c(C)nn3c(=O)c4c5c(sc4nc23)CN(C)CC5)cc1,104%,103%,98.8,102%,101%,96.7%,107%,101%,81.3%,97.6%,102%,104%,92.3%,93.5%,97.2%,96,95.1%
Cc1cc(O)ccc1C1=NN(c2ccc(S(C)(=O)=O)cc2)C(=O)CC1,12.3%,92.3%,98.1,98%,43.5%,65.1%,86.9%,40.6%,84.8%,58.2%,-8.25% (active),46.6%,82.8%,52.4%,78.6%,47.6,85%
Cc1c(O)c(=O)ccn1C1CCC(CC2CCC(n3ccc(=O)c(O)c3C)CC2)CC1 (centres undefined),41.8%,33.5%,54.5,32.2%,32.5%,28.3%,21.9%,83%,32.3%,31.5%,33.3%,43.1%,15.9%,28.4%,–,46.5,49.9%
N#Cc1c(-c2ccc(Cl)cc2)n(O)c2ccccc12,9.6% (active),26.1%,66,26.5%,4.22% (active),4.13% (active),-21.6% (active),2.73% (active),13.2%,0.694% (active),2.57% (active),15.3%,17.5%,12.9%,–,15.9,12.9%
CC(C)(C)OC(=O)CN1CCc2c(sc3ncnc(N/N=C/c4cccc5ccccc45)c23)C1,18.2%,35.6%,31.1,54.5%,30.1%,39.9%,21.5%,7.91% (active),26.4%,64.3%,27.6%,–,-24.5% (active),26%,44.1%,53.1,67.4%
COc1ccc(-c2cc(-c3ccccc3)nc(SCCCC(=O)NO)n2)cc1,12.3%,6.59% (active),17,13.5%,-32.6% (active),-22.8% (active),13.8%,-40.5% (active),-1.07% (active),19.6%,-3.03% (active),2.34% (active),-5.14% (active),3.36% (active),-16.6% (active),17.3,-20.5% (active)
CCOC(=O)CSc1nc(-c2cc(OC)ccc2OC)cc(-c2ccc(OC)cc2)c1C#N,69.7%,82.4%,97.3,101%,55.4%,95.4%,90.2%,81.6%,65.6%,86%,86.6%,92.1%,71.7%,67.3%,85.5%,71.3,85%
CCOC(=O)c1sc2ncnc(Nc3ccc4c(cnn4C(=O)Nc4ccccc4)c3)c2c1C,27.9%,51.7%,98.9,-1.84% (active),87.1%,67.8%,41.6%,49.2%,51.5%,48.9%,54.2%,50%,55.8%,34.4%,98.4%,65.5,73.2%
O=C(CCCNC(=O)c1nc(-c2ccccc2)n(-c2ccccc2)n1)NO,106%,96.9%,118,118%,101%,108%,105%,109%,94%,106%,109%,–,92%,85.6%,98.9%,110,97%
Cc1ccc(NC(=S)NNC(=S)Nc2ccc(C)cc2)cc1,27.4%,76%,89.1,106%,–,64.5%,78.4%,31.7%,46.8%,71.7%,-1.34% (active),44.3%,29.3%,34.5%,68.9%,–,59.7%
CCOC(=O)c1sc2ncnc(Nc3ccc(NC(=O)Nc4ccc(Cl)cc4)cc3)c2c1C,44.3%,38.7%,99.2,53.4%,92.3%,62.9%,41.4%,37.2%,45.4%,61.8%,59.4%,63.7%,52.1%,17%,90.3%,55.3,74.6%
COc1ccc(-c2nn(-c3cccc(Cl)c3)cc2-c2cc(-c3ccccc3)[nH]c(=O)c2C#N)cc1,64.8%,26.3%,94.1,31%,49.4%,25.8%,23.5%,37.8%,27.6%,3.07% (active),81.5%,67.7%,52.9%,15.6%,49.9%,69.8,-47.3% (active)
CC[C@@H](C(=O)[C@@H](C)[C@@H](O)[C@H](C)[C@@H]1O[C@@H]([C@@H](CC)C(=O)N(CC)CC)CC[C@@H]1C)C1O[C@]2(C=CC(=O)[C@]3(CC[C@@](C)([C@H]4CC[C@](O)(CC)[C@H](C)O4)O3)O2)[C@H](C)C[C@@H]1C (some centres undefined),41.1%,29%,29.7,34.3%,34.9%,21.6%,28.4%,–,16.2%,43.8%,30.2%,25.3%,5.81% (active),5.97% (active),29%,40.9,–
Cc1[nH]c2ccccc2c1/C=N/Nc1ncnc2sc3c(c12)CCN(CC(=O)OC(C)(C)C)C3,23.4%,69%,130,104%,79.8%,83.1%,77.7%,66.1%,80.7%,81.4%,32.3%,60%,65.4%,40.8%,99.5%,76,108%
CCn1c(CSc2nc3ccccc3c(=O)n2CCc2ccccc2)n[nH]c1=S,73.1%,89.7%,91.9,85.6%,93.4%,102%,91%,73.7%,73.3%,72.3%,84.8%,97.5%,84%,65.5%,–,92.3,97.9%
O=C1NC(=O)c2c(CCCSc3nc4ccccc4c(=O)n3CCc3ccccc3)cccc21,66.6%,83.7%,102,60.7%,97.4%,115%,74.1%,79.8%,79.1%,92.6%,85.6%,98.8%,83.5%,80%,–,100,–
COc1ccc2nc(Cl)c(Cn3nnc(Cc4ccccc4)n3)cc2c1,22.9%,40.5%,82.8,19.7%,43.2%,49.8%,68.9%,20.1%,2.44% (active),20.3%,29.3%,66.4%,27.9%,29.2%,59%,36.5,49.4%
